Source: PubChem BioAssay (EPA / NIEHS)
Records with an inconclusive call do not appear. Activity calls are given as the source filed them. Rule for the calls: active = hit-call score of the fitted dose curve at least 0.9, where 1 is the maximum; inconclusive = response in the unintended direction; inactive = score below 0.9.

Target: Nuclear receptor subfamily 1 group I member 2 (Homo sapiens) (UniProt O75469)
Test: ATG_PXR_TRANS: Attagene TRANS-FACTORIAL HepG2 Assay for human Pregnane X Receptor (PXR) (AID 2283008)
Method: ATG_TRANS is a cell-based, multiplexed-readout assay that uses HepG2, a human liver cell line, with measurements taken at 24 hours after chemical dosing in a 24-well plate.ATG_PXR_TRANS is one of 30 assay component(s) measured or calculated from the ATG_TRANS assay. It is designed to make measurements of mRNA induction, a form of inducible reporter, as detected with fluorescence intensity signals by Reverse transcription polymerase chain reaction (RT-PCR) and Capillary electrophoresis technology.Data from the assay component ATG_PXR_TRANS was analyzed into 1 assay endpoint. This assay endpoint, ATG_PXR_TRANS, was analyzed in the positive analysis fitting direction relative to DMSO as the negative control and baseline of activity. Using a type of inducible reporter, measures of mRNA for gain-of-signal activity can be used to understand the reporter gene at the transcription factor-level as they relate to the gene NR1I2. Furthermore, this assay endpoint can be referred to as a primary readout, because this assay has produced multiple assay endpoints where this one serves a reporter gene function. To generalize the intended target to other relatable targets, this assay endpoint is annotated to the nuclear receptor intended target family, where the subfamily is non-steroidal.
Human liver HepG2 cells are transiently transfected with multiple reporter transcription units (MRTUs) in 6-well plates using FuGene 6 reagent (Roche; 3 ml FuGene/1 mg DNA). The MRTU constructs are regulated by a cis-regulating element (promoter). […] A major difference between the CIS and TRANS system is that in CIS activities of endogenous TFs are measured, whereas the TRANS assay evaluates changes in activities of exogenous, chimeric NR-Gal4 proteins. […] At the end of 24 hour incubation, total RNA was isolated using TriZol reagent (Invitrogen). The isolated RNA is then reverse-transcribed using oligo(dT) primer and Mo-MLV reverse transcriptase (Invitrogen) with DNAse I (Ambion) treatment for 30 min. The one-tenth of the produced cDNA was amplified by PCR using Taq DNA polymerase (Invitrogen) and two reporter sequence-specific primers. The PCR products were fluorescently labeled by primer extension with 6-arboxyfluorescein (6-FAM) 5'-labeled reporter sequence-specific primer (2 min at 95 C, 20 s at 68 C and 10 min at 72 C) and these products were digested with 5U of HpaI (New England Biolabs) for 2h at 37 C. The fragments were purified using Qiaquick PCR columns (Qiagen), analyzed on an ABI 3130xL genetic analyzer (Applied Biosystems) with peak positions identified by using a set of X-rhodamine (ROX)-labeled MapMarker1000 molecular weight standards (BioVentures). The raw capillary electrophoresis data was processed using Attagraph software (Attagene).

Chain of Nuclear receptor subfamily 1 group I member 2 (Homo sapiens) (O75469 whole entry, looked up): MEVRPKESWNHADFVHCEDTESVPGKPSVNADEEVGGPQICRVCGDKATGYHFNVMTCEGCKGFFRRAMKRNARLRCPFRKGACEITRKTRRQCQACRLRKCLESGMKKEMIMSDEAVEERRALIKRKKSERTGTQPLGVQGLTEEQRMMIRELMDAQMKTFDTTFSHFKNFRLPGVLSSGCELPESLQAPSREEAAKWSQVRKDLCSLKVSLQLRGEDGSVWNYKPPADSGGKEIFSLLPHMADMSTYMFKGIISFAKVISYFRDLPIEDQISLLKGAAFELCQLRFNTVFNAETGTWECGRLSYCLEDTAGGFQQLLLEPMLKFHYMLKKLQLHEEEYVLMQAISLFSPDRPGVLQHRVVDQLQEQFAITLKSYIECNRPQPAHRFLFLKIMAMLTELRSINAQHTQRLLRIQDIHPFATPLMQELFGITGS

| SMILES | outcome | AC50 |
| --- | --- | --- |
| COc1cc(C)ccc1O | inactive | – |
| CCC(=O)C1CC(C(C)C)CC=C1C (stereo not given) | – | 3.16 µM (active) |
| c1ccc2c(c1)[nH]c1ccccc12 | – | 27.4 µM (active) |
| O=C(Cl)c1c(Cl)c(Cl)c(C(=O)Cl)c(Cl)c1Cl | inactive | – |
| Cc1cccc(C(C)(C)C)c1O | – | 19.9 µM (active) |
| CCC1(C)C(=O)N(Cl)C(=O)N1Cl (stereo not given) | inactive | – |
| CC1CCC(=O)C1=O (stereo not given) | inactive | – |
| CCCCC(CC)COS(=O)(=O)O (stereo not given) | inactive | – |
| CC(C)C(=O)OCCc1ccccc1 | inactive | – |
| CC(CC=O)CC(C)(C)C (stereo not given) | – | 7.15 µM (active) |
| COC(C=C(C)CCC=C(C)C)OC | inactive | – |
| CCCCCCCCCC(C)=O | inactive | – |
| COC(=O)CC(C)CCC=C(C)C (stereo not given) | inactive | – |
| Cc1ccc(S(=O)(=O)N=C=O)cc1 | inactive | – |
| CC(C)CCCCCOC(=O)CS | inactive | – |
| CCCCC(C=O)CC (stereo not given) | inactive | – |
| CCN1CCCC1=O | inactive | – |
| CCCCC1C(=O)N(c2ccccc2)N(c2ccccc2)C1=O | – | 1.01 µM (active) |
| CC(C)(c1ccccc1)c1ccc(Nc2ccc(C(C)(C)c3ccccc3)cc2)cc1 | inactive | – |
| CC1CC(=O)CC(C)(C)C1 (stereo not given) | inactive | – |

| SMILES | outcome | AC50 |
| --- | --- | --- |
| Oc1ccc(-c2ccccc2)c(Cl)c1 | inactive | – |
| O=C(C=Cc1ccccc1)OCCc1ccccc1 | inactive | – |
| CCC(C)C(=O)OC (stereo not given) | inactive | – |
| CCc1cccc(C)c1N | inactive | – |
| C=CC(C)(O)CC/C=C(\C)CC (stereo not given) | – | 6.12 µM (active) |
| CC(C)(C)NC(=O)[C@H]1CC[C@H]2[C@@H]3CC[C@H]4NC(=O)C=C[C@]4(C)[C@H]3CC[C@]12C | – | 19.8 µM (active) |
| C=C(C)C1CC=C(C)CC1 (stereo not given) | inactive | – |
| C=C(C)OC(C)=O | inactive | – |
| CC1=CC(C)C(C=O)CC1 (stereo not given) | – | 27.8 µM (active) |
| CCCCCCCCCCCC(=O)N(C)CC(=O)O | inactive | – |
| CC/C=C\CCOC(=O)c1ccccc1O | inactive | – |
| CC=C(C)C(C)=O | – | 12 µM (active) |
| CCOC(=O)[C@H](O)[C@@H](O)C(=O)OCC | – | 68.2 µM (active) |
| C=CC(=O)OCCCCCCCCCC | inactive | – |
| OCCCc1ccccc1 | inactive | – |
| CC(C)=CCCC(C)=CC#N | inactive | – |
| CC(C)(C)N | inactive | – |
| CCC(C)c1ccccc1 (stereo not given) | inactive | – |
| CCCCCCCCCCCCC | inactive | – |
| CC(C)(O)Cc1ccccc1 | inactive | – |
